PGC1a acetyl inh: PGC1a acetylation modulation, inhibitor mode; inhibition, % at 15.6 µM; actives 0.17% (n = 350,000); U2OS PGC1a acetylation, AlphaScreen anti-acetyl-lysine; with virally co-expressed GCN5 acetyltransferase; AID 651687;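 active means every replicate shows inhibition of at least 40%; inconclusive means mean inhibition at least 40% but some replicate below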
ERAP1 HTS inh: blocks human ERAP1 aminopeptidase activity. Q9NZ08. recombinant ERAP1, Leu-AMC fluorescence, 60 min. inhibition, % at 10.7 µM. actives 0.15% (n = 340,000). AID 652197;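 active means mean replicate inhibition of at least 30%, or all replicates individually reaching that 30% level; inactive means mean below 30% and not every replicate reaching it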
RAD52 inh: RAD52 (human) annealing inhibition; actives 0.46% (n = 360,000); recombinant RAD52 DNA annealing, FRET fluorescence; AID 651710; P43351; inhibition, % at 18.7 µM;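 active means every replicate showing at least 50% inhibition; inconclusive means mean inhibition at least 50% but not in every replicate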
RAD54 inh: inhibitors of human RAD54 branch migration | Q92698 | RAD54 Holliday junction branch migration, FAM/BHQ fluorescence | inhibition, % at 10.4 µM | actives 0.14% (n = 360,000);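 active means mean normalized replicate activity at least 40 and at least half of replicates scoring 40 or more; inconclusive means only one of the two criteria met; inactive means mean below 40 and under half of replicates reaching 40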;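 further: inhibitors cause a drop in the FAM fluorescence signal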
GSIS activator: GLuc luminescence reporter in INS-1E cells, primary screen for activators of glucose-dependent secretion of insulin; INS-1E GLuc reporter insulin secretion, 2-3 h; activation, % at 16.6 µM; actives 0.61% (n = 370,000); AID 743287;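 active means lowest replicate activation of at least 40%, so every replicate reaches that level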
AF4-AF9 inh: blocks AF4 peptide binding to human AF9; AlphaScreen, biotin-AF4 peptide binding to FLAG-AF9; inhibition, % at 10 µM; actives 0.47% (n = 350,000); AID 651704;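 active means every replicate reaching a set inhibition limit, whatever the replicate mean, cut at about 25% in these data; inconclusive means mean inhibition reaches that limit but some replicates miss it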
Target sequence (P42568 whole entry, looked up): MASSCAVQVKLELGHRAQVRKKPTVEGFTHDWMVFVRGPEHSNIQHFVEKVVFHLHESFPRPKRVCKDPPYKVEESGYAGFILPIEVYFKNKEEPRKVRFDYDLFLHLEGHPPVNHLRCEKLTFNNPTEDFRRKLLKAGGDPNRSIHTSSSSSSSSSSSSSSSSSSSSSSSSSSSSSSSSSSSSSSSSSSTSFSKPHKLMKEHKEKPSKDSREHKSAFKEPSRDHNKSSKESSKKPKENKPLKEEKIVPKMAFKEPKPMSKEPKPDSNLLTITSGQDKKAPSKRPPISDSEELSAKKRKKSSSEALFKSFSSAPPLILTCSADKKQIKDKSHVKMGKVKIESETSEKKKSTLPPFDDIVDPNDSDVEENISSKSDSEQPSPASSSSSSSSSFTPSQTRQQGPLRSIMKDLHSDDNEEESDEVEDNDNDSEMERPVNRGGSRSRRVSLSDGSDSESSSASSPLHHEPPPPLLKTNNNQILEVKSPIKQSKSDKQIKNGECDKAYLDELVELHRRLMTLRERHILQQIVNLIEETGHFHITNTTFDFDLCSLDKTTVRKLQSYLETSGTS
Alpha interfer: AlphaScreen signal interference counter-screen hit; actives 45% (n = 530); shares compounds with AF4-AF9 inh; signal luminescence; AC50, µM (doses to about 12 µM); cut-off not given, nearly all actives have AC50 up to about 14 µM
RAD52 DNA ctr: counter-screen for RAD52 inhibitors: DNA binding compounds; Salmon sperm DNA/acridine orange FP displacement; AID 652128; actives 8% (n = 1,000); AC50, µM; shares compounds with RAD52 inh;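 active means fitted half-maximal concentration for signal loss at or below twice the highest dose tested, in every separate run, actives reach about 64 µM in these data; inconclusive means runs disagree, or flat partial signal loss, or poor fit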
Numbers stand for hits; – = inactive; ? = inconclusive; · = no result given; ! = a repeat was not active. The list is not random: actives were taken first. Their share in the collection is about 1.4%.

SMILES	PGC1a acetyl inh	ERAP1 HTS inh	RAD52 inh	RAD54 inh	GSIS activator	AF4-AF9 inh	RAD52 DNA ctr	others
Cc1cccc(OCC(=O)Nc2ccc3c(c2)nc(CN2CCCCC2)n3C)c1	–	–	67	·	–	–	–
Oc1c(C(Nc2cccc(C(F)(F)F)c2)c2ccncc2)ccc2cccnc12 (stereo not drawn)	–	–	–	·	–	33	·	Alpha interfer=4.8µM
CCN1CCN(c2cc(C)c3cc(NC(=S)N4CCOCC4)ccc3n2)CC1	–	–	78	·	–	–	–
CN1CCN(c2ccc(Nc3ccnc4cc(Cl)ccc34)cc2)CC1	–	–	87.8	52.7	–	–	–
O=C(Nc1ccc(N2CCCC2)c(Cl)c1)c1ccc([N+](=O)[O-])o1	–	–	–	·	–	49.1	·	Alpha interfer=13µM
CC1CCN(CC(=O)Nc2ccc(N3CCCCCC3)cc2)CC1	–	–	75	·	–	53	–	Alpha interfer=12µM
O=C1c2ccccc2C(=O)N1CCN1CCCCC1	–	·	·	·	–	·	·
C[C@H]1CN([C@@H](C)CO)C(=O)c2cccc(NC(=O)NC3CCCCC3)c2O[C@@H]1CN(C)Cc1ccc(C(=O)O)cc1	–	–	–	–	–	–	·
C[C@@H]1CN([C@@H](C)CO)S(=O)(=O)c2ccc(C#C[C@@H](C)O)cc2O[C@H]1CN(C)Cc1ccc(-c2ccccc2)cc1	–	–	–	–	–	–	·
Cc1ccc2cc(C#N)c(NCCNC(=S)NCCCN(C)C)nc2c1C	–	–	100	·	–	–	–
N#Cc1ccc(N)cc1OCCCN1CCCCC1	–	–	86	–	·	–	–
C#CCOCCOCCOCCNc1nc(N2CCN(C(=O)[C@H](CCCCN)n3cc(CN)nn3)CC2)nc(N2CCN(C(=O)[C@H](CC(N)=O)n3cc(C(N)[C@H](C)CC)nn3)CC2)n1 (stereo partly drawn)	–	–	64	–	–	?	–	Alpha interfer=–
C[C@@H]1CCCCO[C@@H](CN(C)S(=O)(=O)c2ccc(F)cc2)[C@@H](C)CN([C@@H](C)CO)C(=O)c2cc(NC(=O)CCC(F)(F)F)ccc2O1	–	–	–	–	–	–	·
CCN(Cc1ccccc1)c1ccc(/C=N/N=C(N)N)cc1	·	–	92	–	·	53	–	Alpha interfer=10µM
CC(C)NC(=O)Nc1cccc2c1O[C@H](CN(C)C(=O)OC(C)(C)C)[C@@H](C)CN(C)C2=O	·	·	·	·	–	·	·
Cc1ccccc1S(=O)(=O)NCC[C@H]1CC[C@H](NC(=O)C2CC2)[C@@H](CO)O1	–	–	–	–	–	–	·
OC[C@H]1[C@@H](c2ccccc2)C2(CN(Cc3nccs3)C2)N1Cc1ccncc1	·	·	·	·	–	·	·
COc1ccc(N2CCN(CCCNC(=O)CCC(=O)N3CCOc4ccc(Cl)cc43)CC2)cc1	–	–	–	–	–	38.4	·	Alpha interfer=12µM
COc1ccc(C#Cc2cccc(-c3nc(C(=O)N[C@@H]4CCN(Cc5ccccc5)C4)cc4c3[C@H](CCO)N(S(=O)C(C)(C)C)C4)c2)cc1OC (stereo partly drawn)	–	–	–	·	·	–	·
CCOc1cccc(-c2cc(N3CCN(CCO)CC3)n3nccc3n2)c1	–	–	–	–	–	–	·
O=C(c1ccc(-c2cc(O)c3ncccc3c2)cc1)N1CCNCC1	–	–	101	–	·	92	–	Alpha interfer=3.9µM
CCCCN(C(=O)c1c(CC)noc1C)c1c(N)n(CC(C)C)c(=O)[nH]c1=O	–	–	–	–	–	–	·
C/C=C/c1ccc([C@@H]2[C@@H](CO)N(C(=O)C3CCCCC3)C23CN(C(=O)NC(C)C)C3)cc1	–	–	–	·	–	–	·
Cc1cc(C)c2nc(NCCCNC(=S)NCCCN(C)C)c(C#N)cc2c1	·	–	94	·	–	–	–
C=CCN1CCc2nc(N)sc2CC1	–	–	66.3	–	·	–	–
SMILES	PGC1a acetyl inh	ERAP1 HTS inh	RAD52 inh	RAD54 inh	GSIS activator	AF4-AF9 inh	RAD52 DNA ctr	others
Cc1cc(C(=O)OCC(=O)NC2CCCCC2C)c2ccccc2n1 (stereo not drawn)	–	–	–	–	–	–	·
COc1ccc2c3c([nH]c2c1)[C@@H](CO)N(Cc1ccccc1)CC31CN(CC2CC2)C1	·	·	·	·	–	·	·
C#CCOCCOCCOCCNc1nc(N2CCN(C(=O)[C@H](CCCCN)n3cc(CN)nn3)CC2)nc(N2CCN(C(=O)[C@H](CCCN=C(N)N)n3cc(C(N)[C@H](C)CC)nn3)CC2)n1 (stereo partly drawn)	–	–	77	–	–	45	?	Alpha interfer=–
N=C(N)c1ccc(/C=C/c2ccc(C(=N)N)cc2O)cc1	·	–	97	·	–	61	–	Alpha interfer=–
CN1CCN(C2CCN(c3ccc(Nc4nnc(Cl)c(Nc5ccccc5S(C)(=O)=O)n4)c(OC(CF)CF)c3)CC2)CC1	–	–	50.7	–	–	·	–
CN(C)CCNc1nc(Oc2cccc(F)c2)c2sccc2n1	–	–	58	–	–	–	–
O=C1C(CSCc2ccccc2)NC(=S)N1c1ccccc1 (stereo not drawn)	–	–	56	–	·	–	–
CN(C)CC/C=C1/c2ccc(F)cc2Sc2ccc(Cl)cc21	–	–	62	–	–	36	–	Alpha interfer=–
CN(C)CC/C=C1\c2ccc(F)cc2Sc2cc(F)c(Cl)cc21	–	–	71	–	–	46	–	Alpha interfer=–
CN(C)c1ccc(C=c2c3cc(O)ccc3n3c2cc(-c2ccccc2)[n+]3C)cc1	·	55.9	–	·	–	77.8	·	Alpha interfer=2.46µM
O=C(C[C@@H]1CC[C@@H](NS(=O)(=O)c2ccccc2)[C@H](CO)O1)N1CCN(c2ccccc2)CC1	·	–	–	·	–	–	·
O=C1c2c(O)ccc(O)c2C(=O)c2c(NCCNCCO)ccc(NCCNCCO)c21	–	39!	102	122	–	97	1.5µM!	Alpha interfer=0.35µM
Cc1ccc2nc(-c3ccc(NC(=S)NC4CC(C)(C)NC(C)(C)C4)cc3)sc2c1	–	–	95	–	–	45	–	Alpha interfer=–
CCOC(=O)c1sc2nc(N3CCCC3)c3c(c2c1N)CC(C)(C)OC3	–	·	·	–	·	·	·
COc1ccc(-c2ccc(SCC(=O)c3ccc(F)cc3)nn2)cc1OC	–	–	–	–	–	–	·
COc1ccc(COC[C@@]23Oc4ccccc4[C@@H](NC(=O)N2C)[C@H]3CO)cc1	–	–	–	–	·	–	·
O=C(C[C@@H]1C[C@H]2c3cc(NC(=O)Nc4ccccc4F)ccc3O[C@H]2[C@H](CO)O1)NCc1ccc(Oc2ccccc2)cc1	–	–	–	–	–	–	·
COc1ccc(C)cc1Nc1n[n+](-c2ccccc2)c(-c2c(Cl)cccc2Cl)s1	·	–	–	·	–	45	·	Alpha interfer=–
Oc1ccccc1C=NCCN1CCN(CCN=Cc2ccccc2O)C1c1ccccc1O (stereo not drawn)	–	–	66	–	–	30	–	Alpha interfer=–
CCCNC(=O)c1ccc2c(=O)c(O)c(-c3ccc(C)cc3)[nH]c2c1	·	–	–	–	–	–	·
C(=C1c2ccccc2-c2ccccc21)c1ccccn1	–	–	–	–	–	–	·	Alpha interfer=–
CCCCCN=C(N)N/N=C/c1c[nH]c2ccc(OC)cc12	–	–	56	–	·	35	–	Alpha interfer=–

Screening results from PubChem BioAssay.
